These results are taken from PubChem BioAssay AID2662 (National Center for Advancing Translational Sciences (NCATS), 2010).

Hit rate of the full screen: of about 290,000 compounds, about 110 (0.038%) were called active. Inconclusive results (about 3%) are left out. The sample as a whole holds a higher share of actives than the screen did. Values without a mark were called inactive. The call rests on the fitted dose curve; in most records, active means well fitted inhibition curve with a large enough effect in the polarisation, with a control signal flat (not every such curve was filed as active); inconclusive means small, poorly fitted or top-dose-only effect, or effect the other way, or a change in a side signal; inactive means no such curve, though single readings can be large or run the other way; the % refers to the polarisation.
Potency means the concentration at half of the fitted maximal effect.

Chain of Histone-lysine N-methyltransferase 2A (Homo sapiens) (Q03164 whole entry, looked up, the tested form may be a part): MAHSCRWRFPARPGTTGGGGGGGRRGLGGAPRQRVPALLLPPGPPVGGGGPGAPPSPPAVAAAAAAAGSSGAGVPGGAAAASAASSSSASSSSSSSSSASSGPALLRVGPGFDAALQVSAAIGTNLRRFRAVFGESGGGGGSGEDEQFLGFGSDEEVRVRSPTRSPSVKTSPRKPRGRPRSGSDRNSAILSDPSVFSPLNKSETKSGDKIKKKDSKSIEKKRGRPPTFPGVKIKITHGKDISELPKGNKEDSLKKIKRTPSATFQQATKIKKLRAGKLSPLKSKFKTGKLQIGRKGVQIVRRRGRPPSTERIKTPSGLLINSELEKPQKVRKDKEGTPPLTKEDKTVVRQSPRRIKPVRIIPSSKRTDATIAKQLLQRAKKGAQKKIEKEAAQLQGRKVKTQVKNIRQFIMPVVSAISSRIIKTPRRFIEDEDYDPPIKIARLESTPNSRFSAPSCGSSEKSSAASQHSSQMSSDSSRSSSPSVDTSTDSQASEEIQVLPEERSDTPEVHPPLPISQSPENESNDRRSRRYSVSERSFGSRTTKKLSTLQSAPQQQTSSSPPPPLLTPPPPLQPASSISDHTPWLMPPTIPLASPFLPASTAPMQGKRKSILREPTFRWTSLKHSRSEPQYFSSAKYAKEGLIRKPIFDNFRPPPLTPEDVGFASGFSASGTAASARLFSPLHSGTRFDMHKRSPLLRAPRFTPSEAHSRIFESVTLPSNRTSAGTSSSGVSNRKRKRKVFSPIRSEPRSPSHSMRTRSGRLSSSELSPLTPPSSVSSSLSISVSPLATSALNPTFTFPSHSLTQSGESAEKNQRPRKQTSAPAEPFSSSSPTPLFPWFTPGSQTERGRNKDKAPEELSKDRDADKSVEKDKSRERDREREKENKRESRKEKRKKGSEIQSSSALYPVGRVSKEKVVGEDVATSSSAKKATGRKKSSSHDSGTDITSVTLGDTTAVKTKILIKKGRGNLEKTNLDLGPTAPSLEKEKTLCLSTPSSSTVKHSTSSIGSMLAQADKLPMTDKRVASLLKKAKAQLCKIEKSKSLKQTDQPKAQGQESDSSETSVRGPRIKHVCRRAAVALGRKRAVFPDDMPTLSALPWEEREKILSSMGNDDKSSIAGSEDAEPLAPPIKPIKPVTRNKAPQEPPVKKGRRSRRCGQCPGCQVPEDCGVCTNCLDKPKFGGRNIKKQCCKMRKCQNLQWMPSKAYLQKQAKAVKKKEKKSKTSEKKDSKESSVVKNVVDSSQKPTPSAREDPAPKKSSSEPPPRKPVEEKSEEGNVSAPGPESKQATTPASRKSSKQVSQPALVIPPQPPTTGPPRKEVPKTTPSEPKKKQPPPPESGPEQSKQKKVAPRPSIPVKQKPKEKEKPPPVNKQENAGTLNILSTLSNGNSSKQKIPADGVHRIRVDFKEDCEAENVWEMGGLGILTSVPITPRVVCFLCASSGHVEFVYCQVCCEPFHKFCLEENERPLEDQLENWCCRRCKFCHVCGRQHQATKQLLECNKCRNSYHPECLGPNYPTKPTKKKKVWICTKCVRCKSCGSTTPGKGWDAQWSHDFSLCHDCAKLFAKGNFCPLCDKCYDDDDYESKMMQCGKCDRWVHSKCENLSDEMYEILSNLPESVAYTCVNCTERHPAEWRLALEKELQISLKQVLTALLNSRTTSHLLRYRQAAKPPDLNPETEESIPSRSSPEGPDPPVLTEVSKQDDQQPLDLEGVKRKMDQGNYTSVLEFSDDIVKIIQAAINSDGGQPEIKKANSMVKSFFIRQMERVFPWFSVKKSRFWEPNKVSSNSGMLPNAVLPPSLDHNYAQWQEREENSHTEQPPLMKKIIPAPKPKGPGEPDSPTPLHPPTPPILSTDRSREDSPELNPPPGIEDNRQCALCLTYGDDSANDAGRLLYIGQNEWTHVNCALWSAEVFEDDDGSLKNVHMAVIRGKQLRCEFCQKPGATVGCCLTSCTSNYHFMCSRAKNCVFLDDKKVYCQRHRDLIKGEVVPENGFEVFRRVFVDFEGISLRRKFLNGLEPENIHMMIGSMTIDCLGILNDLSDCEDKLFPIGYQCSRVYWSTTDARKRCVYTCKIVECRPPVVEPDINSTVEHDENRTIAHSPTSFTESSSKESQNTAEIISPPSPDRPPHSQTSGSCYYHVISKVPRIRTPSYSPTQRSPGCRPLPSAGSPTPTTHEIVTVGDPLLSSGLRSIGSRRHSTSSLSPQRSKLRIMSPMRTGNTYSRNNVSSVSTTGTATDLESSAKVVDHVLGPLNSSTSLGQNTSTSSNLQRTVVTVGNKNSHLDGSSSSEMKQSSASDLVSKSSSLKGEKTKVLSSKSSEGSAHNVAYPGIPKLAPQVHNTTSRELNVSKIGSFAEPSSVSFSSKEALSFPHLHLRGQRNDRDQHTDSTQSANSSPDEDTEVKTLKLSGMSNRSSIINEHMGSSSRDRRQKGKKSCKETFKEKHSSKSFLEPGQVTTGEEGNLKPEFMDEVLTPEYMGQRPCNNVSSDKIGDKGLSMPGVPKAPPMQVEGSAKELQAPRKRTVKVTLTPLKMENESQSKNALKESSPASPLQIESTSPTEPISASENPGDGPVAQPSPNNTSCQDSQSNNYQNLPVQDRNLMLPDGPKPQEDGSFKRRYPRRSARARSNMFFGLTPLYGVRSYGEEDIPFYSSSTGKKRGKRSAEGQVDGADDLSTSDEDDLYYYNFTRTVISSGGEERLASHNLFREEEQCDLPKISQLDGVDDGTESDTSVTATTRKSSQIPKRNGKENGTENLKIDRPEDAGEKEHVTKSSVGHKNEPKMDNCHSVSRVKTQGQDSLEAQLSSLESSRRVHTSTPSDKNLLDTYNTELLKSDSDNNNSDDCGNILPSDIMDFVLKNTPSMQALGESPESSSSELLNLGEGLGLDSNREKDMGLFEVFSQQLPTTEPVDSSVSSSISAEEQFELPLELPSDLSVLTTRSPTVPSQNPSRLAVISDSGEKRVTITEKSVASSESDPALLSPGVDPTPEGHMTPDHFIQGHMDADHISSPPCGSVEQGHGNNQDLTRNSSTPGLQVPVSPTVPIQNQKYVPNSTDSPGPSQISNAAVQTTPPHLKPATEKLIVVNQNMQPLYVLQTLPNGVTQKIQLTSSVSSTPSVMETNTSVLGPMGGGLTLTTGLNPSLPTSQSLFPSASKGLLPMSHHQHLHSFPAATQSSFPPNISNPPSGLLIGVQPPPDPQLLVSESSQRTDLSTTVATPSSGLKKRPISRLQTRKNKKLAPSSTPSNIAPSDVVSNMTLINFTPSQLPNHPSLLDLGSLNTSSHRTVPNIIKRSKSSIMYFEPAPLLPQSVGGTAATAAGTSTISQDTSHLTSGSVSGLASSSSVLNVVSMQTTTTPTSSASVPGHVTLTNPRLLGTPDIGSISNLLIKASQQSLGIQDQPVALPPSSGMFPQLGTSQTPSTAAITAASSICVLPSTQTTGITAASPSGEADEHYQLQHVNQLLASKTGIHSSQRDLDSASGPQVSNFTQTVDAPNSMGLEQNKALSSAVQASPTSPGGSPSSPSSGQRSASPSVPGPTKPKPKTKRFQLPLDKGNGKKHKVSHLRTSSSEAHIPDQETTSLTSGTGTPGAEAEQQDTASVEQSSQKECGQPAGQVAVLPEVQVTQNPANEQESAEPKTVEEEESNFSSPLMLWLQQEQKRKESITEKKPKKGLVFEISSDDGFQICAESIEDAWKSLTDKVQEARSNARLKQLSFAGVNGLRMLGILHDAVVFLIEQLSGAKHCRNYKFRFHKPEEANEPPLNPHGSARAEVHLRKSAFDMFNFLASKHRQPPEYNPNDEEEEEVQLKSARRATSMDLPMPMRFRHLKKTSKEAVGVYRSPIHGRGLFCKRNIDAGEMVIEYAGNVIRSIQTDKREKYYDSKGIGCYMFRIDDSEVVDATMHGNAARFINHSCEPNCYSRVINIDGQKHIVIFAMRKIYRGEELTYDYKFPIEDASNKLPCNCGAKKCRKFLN

This test concerns the target Histone-lysine N-methyltransferase 2A (Homo sapiens) (UniProt Q03164). The test is described as follows: qHTS Fluorescence Polarization Assay for Inhibitors of MLL CXXC domain - DNA interaction. The following applies: MLL-CXXC / FITC-HOXA9 DNA fluorescence polarization; series mostly up to 115 µM; activity change, negative = inhibition: at the top concentration. A digest of the protocol:
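Fluorescence polarization: 7 uM MLL-CXXC (stock) preincubated 5 min with compounds, then 50 nM fluorescein-HOX-A9 DNA (stock) added; 30 min ambient. Buffer 50 mM Tris-HCl pH 7.5, 50 mM NaCl, 1 mM DTT, 0.05% BSA.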
Background: qHTS replaces the single test concentration by a dilution series.
`S=C(Nc1ccc(Cl)cc1Cl)N1CCCC1`: the “activity change, negative = inhibition” value is 8.17%. Regarding `CCCNC(=O)c1cnc(-c2ccccc2)nc1-c1ccccc1`, the “activity change, negative = inhibition” value is 18.4%. On to `COc1ccc(NS(=O)(=O)c2cc(C(=O)Nc3ccccc3C(=O)O)ccc2C)cc1`, for which the “activity change, negative = inhibition” value is -16.7%. Turning to `COc1ccc2nc(C)cc(Nc3cccc(C(=O)O)c3)c2c1`, the “activity change, negative = inhibition” value is -14.3%. Still for that read-out and setting: with `CCOc1ccccc1NC(=O)C1CCCN(S(=O)(=O)c2ccccc2)C1` (stereo unspecified) the figure was 0.776%; with `COc1ccc(CNS(=O)(=O)c2ccc(NC(=O)N3CCCCC3)cc2)cc1`, -3.43%.

In the case of `CCN(CC(=O)Nc1ccc2c(c1)OCO2)S(=O)(=O)c1ccccc1`, the “activity change, negative = inhibition” value is 4.81%. On to `Cc1cccc(-c2noc(CCC(=O)NC3CCCC3)n2)c1`, for which the “activity change, negative = inhibition” value is 3.93%. Regarding `CC(C)(C)c1ccc(C(=O)N2CCN(CCNC(=O)C(=O)Nc3ccc(F)cc3)CC2)cc1`, the “activity change, negative = inhibition” value was -10.7%. For `CCCc1nnc(NC(=O)CCC(=O)N2CCN(S(=O)(=O)c3ccc(OC)cc3)CC2)s1`, the “activity change, negative = inhibition” value is -3.18%. The same measure, in the same setting: the result for `COc1cc([N+](=O)[O-])cc([N+](=O)[O-])c1NC(=O)N1CCOCC1` reads -1.05%; that for `S=C(NCCC1=CCCCC1)Nc1ccccc1`, -18.3%.

As to `CC(=O)c1c(C)n(-c2ccc(C)cc2)c2ccc(O)cc12`, the “activity change, negative = inhibition” value was 8.81%. On to `O=C(c1cccc(Br)c1)N1CCN(C2=NS(=O)(=O)c3ccccc32)CC1`, for which the “activity change, negative = inhibition” value is 0.198%.

Consider `O=C(c1cc2ccccc2o1)N1CCN(c2cccc(C(F)(F)F)c2)CC1`, for which the “activity change, negative = inhibition” value is 13.8%. For the molecule `Cc1ccc(C(=O)NCC(=O)OCc2nnc(-c3ccccc3)o2)cc1`, the “activity change, negative = inhibition” value is -10.8%. Still for that read-out and setting: with `Clc1ccc(C(Cn2ccnc2)OCc2ccsc2Cl)c(Cl)c1` (stereo unspecified) the figure was 0.809%; with `COc1ccc(CCNS(=O)(=O)c2cn(C)nc2C)cc1`, 8.13%. Take `COc1ccc(S(=O)(=O)Nc2c(C)n(C)n(-c3ccccc3)c2=O)cc1`: the “activity change, negative = inhibition” value is -7.65%. With `Cc1cccc(S(=O)(=O)N2CN(CC3CCCO3)c3nc4ccccc4nc32)c1` (stereo unspecified), the “activity change, negative = inhibition” value is 3.53%. On the same count and under the same terms, with `CCOC(=O)C1CCN(S(=O)(=O)c2ccc3c(c2)N(C)C(=O)CC(=O)N3C)CC1` the figure was 10.6%; with `Cc1cc(C)nc(N/N=C/c2c(CO)cnc(C)c2O)n1`, 27%. The same measure, in the same setting: the result for `NC(=O)c1cc(S(=O)(=O)N2CCCC2)ccc1OCc1ccc(F)cc1` reads 13.4%; that for `CCN(CC)c1ccc(C(=O)Nn2c(C)nc3ccccc3c2=O)cc1`, -3.36%; that for `COc1ccc(C(=O)Nc2ccc(C(=O)NCC3CCCO3)cc2)c(OC)c1OC` (stereo unspecified), -5.91%. Take `Cc1ccc(C(=O)N2CC(=O)Nc3ccc(F)cc3C2c2ccc(F)cc2)cc1` (stereo unspecified): the “activity change, negative = inhibition” value was 10.6%. Regarding `NC(=O)C1CCN(C(=O)/C(=C/c2ccco2)NC(=O)c2ccccc2)CC1`, the “activity change, negative = inhibition” value was 4.99%. On to `O=S(=O)(c1ccc(Br)c2ccccc12)N1CCOCC1`, for which the “activity change, negative = inhibition” value is -2.11%. Regarding `O=C(CNC(=O)[C@@H]1Cc2ccccc2CN1)NC1CCCCC1`, the “activity change, negative = inhibition” value is -11.1%.

For `O=C(NCCCN1CCOCC1)C1CCCN(S(=O)(=O)N2CCCCC2)C1` (stereo unspecified), the “activity change, negative = inhibition” value was 0.988%. Regarding `CC(=O)N(CC(O)CO)c1c(I)c(C(=O)NCC(O)CO)c(I)c(C(=O)NCC(O)CO)c1I` (stereo unspecified), the “activity change, negative = inhibition” value is 3.35%. In the case of `COc1cc(CN2CCCC(C(=O)c3ccc(SC)cc3)C2)cc(Cl)c1O` (stereo unspecified), the “activity change, negative = inhibition” value was 14.6%. Turning to `C/C=C/C=N/NC(=O)c1ccncc1`, the “activity change, negative = inhibition” value was -7.45%. Turning to `COCCN1CCN(C(=O)c2cc(COc3ccc(F)cc3Cl)on2)CC1`, the “activity change, negative = inhibition” value was -5.58%. For the molecule `CC(C(=O)Nc1ccc(O)c(C(=O)O)c1)N1C(=O)/C(=C/c2cccs2)SC1=S` (stereo unspecified), the “activity change, negative = inhibition” value is 15.5%. The same measure, in the same setting: the result for `COc1ccc(NC(=O)CC2C(=O)NC3CCCCC3N2C(=O)c2ccc(F)cc2)cc1` (stereo unspecified) reads 18.1%. Consider `Cc1ccc(NC(=O)CSc2cccc3cccnc23)c(C)c1`, for which the “activity change, negative = inhibition” value was -0.728%. As for `CC(=O)N[C@@H](C)C(=O)N1CCC(n2nccc2NC(=O)CCCc2ccccc2)CC1`, the “activity change, negative = inhibition” value was 4.89%. Regarding `CCCc1cc(C(=O)N2CCCC(CO)(CCCc3ccccc3)C2)n(C)n1` (stereo unspecified), the “activity change, negative = inhibition” value is 3.59%. Turning to `Cc1cc(C)c2c(Cn3ccnc3)cc(=O)oc2c1`, the “activity change, negative = inhibition” value was 11.5%. Take `O=c1c2cc([N+](=O)[O-])ccc2nc2n1CCC2`: the “activity change, negative = inhibition” value was 9.68%.

Turning to `Cc1cc(=O)oc2c3c(cc(OCC(=O)N[C@H](C(=O)O)c4ccccc4)c12)OC(C)(C)CC3`, the “activity change, negative = inhibition” value is 13.2%. For the molecule `COC(=O)c1ccccc1NC(=O)C1(S(=O)(=O)c2ccc(Cl)cc2)CC1`, the “activity change, negative = inhibition” value is 3.5%.

Regarding `COc1ccc(OCCn2ccnc2C)cc1`, the “activity change, negative = inhibition” value was -0.496%. In the case of `COc1ccc(CN2CCCC(N3CCc4ccccc4C3)C2)c(O)c1` (stereo unspecified), the “activity change, negative = inhibition” value is -1.21%. Still for that read-out and setting: with `Cc1cc(C)c(C(=O)CSc2nc(C)cc(=O)[nH]2)c(C)c1` the figure was 15.2%.

Consider `NC(=O)Cn1cc(/C=N\NS(=O)(=O)c2ccccc2)c2ccccc21`, for which the “activity change, negative = inhibition” value is 0.323%. As to `Cc1ccc(S(=O)(=O)c2nc(-c3cccs3)oc2NCc2cccnc2)cc1`, the “activity change, negative = inhibition” value was 6.33%. As for `O=S1(=O)CCO[C@H]2Cc3ccccc3[C@H]2N1Cc1ccccc1`, the “activity change, negative = inhibition” value was -1.12%. In the case of `COCC1CCN(C(=O)C2CCC(=O)N(CC3CCCCC3)C2)CC1` (stereo unspecified), the “activity change, negative = inhibition” value was 22.3%. `Cc1cnc(C(=O)Oc2cccc(Cl)c2Cl)cn1`: the “activity change, negative = inhibition” value was -0.91%. Still for that read-out and setting: with `CC(C)c1ccc(C2C(C(=O)c3ccco3)=C(O)C(=O)N2CC2CCCO2)cc1` (stereo unspecified) the figure was 6.78%; with `COc1ccc(C(=O)CCC(=O)Nc2cccnc2)c(OC)c1`, 24.3%.

As for `CCOc1ccc2nc(N(CCCN(C)C)C(=O)c3ccc(C(=O)c4ccccc4)cc3)sc2c1`, the “activity change, negative = inhibition” value is 5.3%.

For the molecule `Cc1cccc(-n2ncc(Cl)c(Cl)c2=O)c1`, the “activity change, negative = inhibition” value is 0.435%. Consider `CCN(CC)CCCNC(=S)N(CCO)Cc1cc2cc3c(cc2[nH]c1=O)OCO3`, for which the “activity change, negative = inhibition” value is 1.28%. As to `Cc1ccc(NC(=O)NC(=O)c2ccccc2)cc1F`, the “activity change, negative = inhibition” value was 15.1%. As to `CC(=O)Nc1cccc(Nc2nc(-c3cccs3)nc3ccccc23)c1`, the “activity change, negative = inhibition” value is 6.15%. As to `Cc1ccc(NS(=O)(=O)c2c(C)[nH]c(C)c2C(=O)N2CCCCC2)c(C)c1`, the “activity change, negative = inhibition” value was 1.83%.

As for `COc1ccc(N(CC(=O)Nc2ccc(F)c(F)c2)S(=O)(=O)c2c(C)[nH]c(=O)[nH]c2=O)cc1`, the “activity change, negative = inhibition” value is -1.33%. As to `O=C(NCCN1CCOC1=O)C1CCC(=O)N(CCc2ccc(Cl)cc2)C1` (stereo unspecified), the “activity change, negative = inhibition” value is -2.88%. As for `Cc1cc(-c2nnc(SCC(=O)Nc3ccc(S(N)(=O)=O)cc3)n2N)n[nH]1`, the “activity change, negative = inhibition” value was 12.2%. Take `CCOC(=O)/C(N=Nc1cc(C(=O)O)cc(C(=O)O)c1)=C(\O)CCl`: the Potency was 25.1 µM (active).

For the molecule `Cc1ccc(-c2csc(N3CCN(c4cc5c(cc4Cl)nc(-c4ccncc4)n5CCOCCO)CC3)n2)cc1`, the “activity change, negative = inhibition” value was 17.7%. With `O=C(Cc1ccc(Cl)cc1)NC(=S)Nc1ccccc1O`, the “activity change, negative = inhibition” value is 15%.

`O=C(N/N=C/c1cccnc1)c1ccc(NC(=O)c2ccc(F)cc2)cc1`: the “activity change, negative = inhibition” value was -6.31%. On to `COc1ccc(N(C(=O)CNC(=O)c2ccco2)C(C(=O)NCC2CCCO2)c2ccccc2)cc1Cl` (stereo unspecified), for which the “activity change, negative = inhibition” value was -5.18%. As to `CCc1ccc(C(=O)NN=C2CCCCCC2)s1`, the “activity change, negative = inhibition” value was -6.71%.

As to `CC(C)=CCN1CCN(Cc2cc3ccccc3[nH]2)CC1CCO` (stereo unspecified), the “activity change, negative = inhibition” value was 2.45%. In the case of `O=C(NCc1ccncc1)C(=O)NCC1OCCN1S(=O)(=O)c1ccc(Br)cc1` (stereo unspecified), the “activity change, negative = inhibition” value was 11%. Regarding `O=c1[nH]cnc(O)c1C(c1ccc(F)cc1)c1c(O)nc[nH]c1=O`, the “activity change, negative = inhibition” value was -8.5%. For `COc1ccc(NC(=S)N2CCC(NC(=O)c3cccc(F)c3)CC2)cc1`, the “activity change, negative = inhibition” value was 5.04%. Take `Cc1c(CN2CCC(n3nccc3NC(=O)CCc3ccccc3)CC2)cnn1C`: the “activity change, negative = inhibition” value is 6.67%. As for `COc1ccc(-c2cc(=O)oc3cc(OCC(=O)N(C)C4CCS(=O)(=O)C4)ccc23)cc1` (stereo unspecified), the “activity change, negative = inhibition” value is 0.391%. `CC(=O)c1ccc(NC(=O)Cn2c(=O)oc3ccccc32)cc1`: the “activity change, negative = inhibition” value was -3.9%. As to `O=C(Nc1cccc(C(F)(F)F)c1)c1cc(Br)cc(Br)c1O`, the “activity change, negative = inhibition” value is -2.42%.
